Assay outcomes deposited in PubChem by National Center for Advancing Translational Sciences (NCATS).
Cruzain Triton – inhibitors of Trypanosoma cruzi cruzain with detergent | purified cruzain, Z-FR-AMC fluorescence, 0.01% Triton | Potency, µM, most hits filed as inhibitors | 200,000 compounds, 0.43% hits | AID 1478; note: nearly all actives have a fitted effect of over 40% in size
Target sequence (P25779 123-467 limits assumed): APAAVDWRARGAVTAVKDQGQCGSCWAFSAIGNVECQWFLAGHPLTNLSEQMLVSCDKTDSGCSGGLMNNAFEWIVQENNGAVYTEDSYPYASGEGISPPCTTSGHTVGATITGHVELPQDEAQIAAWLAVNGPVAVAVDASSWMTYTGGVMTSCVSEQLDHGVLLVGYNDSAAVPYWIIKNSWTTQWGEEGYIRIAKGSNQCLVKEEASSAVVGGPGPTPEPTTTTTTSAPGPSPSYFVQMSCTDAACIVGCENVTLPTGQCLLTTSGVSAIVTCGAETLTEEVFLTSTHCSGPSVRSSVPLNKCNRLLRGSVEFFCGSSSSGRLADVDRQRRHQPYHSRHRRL
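Z-FR-AMC hydrolysis (2 uM substrate) by cruzain (1.5 nM) monitored kinetically at ex 360/em 450 nm after 15 min room-temperature compound exposure; 0.01% Triton X-100, pH 5.5, 5 mM DTT.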
Cruzain noTriton – blocks cruzain activity in detergent-free assay | AID 1476 | Potency, µM, most hits filed as inhibitors | 200,000 compounds, 2.3% hits | purified cruzain, Z-FR-AMC fluorescence, no detergent; note: nearly all actives have a fitted effect of over 40% in size
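Detergent-free condition (0.00005% Triton X-100) in acetate buffer pH 5.5 with DTT. 1.5 nM enzyme and compound were pre-mixed 15 min, then 2 uM Z-FR-AMC substrate added; reaction progress from fluorescence change between first and third reads (60 s).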
Of the large screens only hits and unclear results are named; the others gave an inactive call. The list is not random: actives were taken first. Their share in the collection is about 2.6%. Calls come from the whole dose curve; as a rule, active = well fitted curve in the direction sought with a large enough effect; inconclusive = small, poorly fitted or top-dose-only effect, or another doubt; inactive = no such curve, though single readings can be large; an effect the other way counts as inactive or inconclusive.

Cc1ccc(-c2nc3ccccc3[nH]2)cc1NC(=O)c1sc2cc(Cl)ccc2c1Cl	Cruzain noTriton 7.94µM
CC(C)CC(=O)Nc1cccc2c1C(=O)N(c1ccccc1)C2=O	none
COc1ccc(N(CC(=O)N/N=C/c2ccc(-c3ccc([N+](=O)[O-])cc3)o2)S(=O)(=O)c2ccc(C)cc2)cc1	Cruzain noTriton 4µM
CCc1ccccc1N1CC(c2nc3ccccc3n2CCOc2ccc(Cl)c(C)c2)CC1=O (stereo not given)	none
Cn1c(=O)c2ncn(CC(=O)Nc3ccc4c5c(cccc35)CC4)c2n(C)c1=O	Cruzain Triton 13µM, Cruzain noTriton 13µM
CCOC(=O)c1sc(-c2ccccc2)cc1NC(=O)Nc1ccc([N+](=O)[O-])cc1	Cruzain noTriton 10µM
CCc1ccc(S(=O)(=O)NCCc2cn3ccccc3n2)s1	none
O=C(Nc1ccccc1)N1CCCC2(CCN(C(=O)c3ccco3)CC2)C1	none
Cc1ccc2c(c1)c1c(c(=O)n(-c3cccc(Cl)c3)c(=O)n1C)n2C	none
O=C(COC(=O)CCCNC(=O)c1ccc(Cl)cc1)Nc1cc(Cl)c(Cl)cc1Cl	none
O=[N+]([O-])c1cccc2ccc(/C=C/c3ccc(Cl)cc3)nc12	Cruzain noTriton 10µM
CC(=O)/C=C\C1[C@]2(C)CCCC(C)(C)C2CC[C@@]1(C)O (stereo not given in full)	none
N#Cc1ccc(C23CC4(C2)[C@H](CN(Cc2ccc(-c5ccccc5)cc2)[C@@H]4c2ccccc2)C3c2ccccc2)cc1 (stereo not given in full)	Cruzain noTriton 13µM
Cc1ccccc1NC(=O)CSc1nc2c(c(-c3ccco3)c1C#N)CCCC2	Cruzain noTriton 7.94µM
CCOC(=O)c1cccc(NC(=O)CC2C(=O)N(c3ccc(Cl)cc3)C(=O)N2C2CCCC2)c1 (stereo not given)	none
O=C(O)C1(C(=O)O)CCN(S(=O)(=O)c2ccccc2)CC1	none
Cc1cnc(CNc2cc(-c3ccoc3)ncn2)cn1	none
S=C(Nc1ccccc1)Nc1ccccc1C#Cc1ccccc1	none
Cc1cccc2nc(CSc3nc4ccc([N+](=O)[O-])cc4[nH]3)c(Br)n12	Cruzain noTriton 3.2µM
CCOC(=O)c1c(NC(=O)CSc2c[nH]c3ccccc23)sc2c1CCC2	Cruzain noTriton 32µM
COc1ccc(-c2nc(C(N)=O)c3[nH]c(=O)n(-c4cccc(Cl)c4)c3n2)cc1OC	Cruzain noTriton inconclusive
O=C(/C(=C(\[O-])c1ccccc1)[n+]1ccc2ccccc2c1)c1ccc(Cl)cc1	Cruzain noTriton 25.1µM
Cc1ccc(N2CCN(C(=O)NCc3noc4ccc(C)cc34)CC2)c(C)c1	none
COc1ccc(S(=O)(=O)c2c(Nc3ccc(F)cc3)sc(C(=O)c3ccc4c(c3)OCO4)c2N)cc1	Cruzain noTriton inconclusive
Cc1cccc(NC(=O)CNc2cc(C)ccc2C)c1	Cruzain noTriton 20µM
Cc1ccc(-n2c(COc3c(C)cccc3C)nnc2SCC(=O)Nc2nccs2)cc1	Cruzain noTriton 25µM
COc1ccc(CC(=O)NCCc2csc(-c3cccc(C)c3)n2)cc1	none
COC(=O)c1c(NC(=O)CSc2nnnn2-c2ccccc2)sc2c1CCC(C)C2 (stereo not given)	Cruzain noTriton 20µM
CC(C)(C)NC(=O)C(Cc1ccccc1)NS(=O)(=O)c1cccc2nsnc12 (stereo not given)	none
NC(=O)CSc1nc2ccccc2n1Cc1ccccc1	none
Cc1ccc(C(=O)NCCc2nc3ccccc3[nH]2)cc1[N+](=O)[O-]	Cruzain Triton 4.5µM
CCc1ccccc1NC(=O)CSc1nc2c(c(-c3ccco3)c1C#N)CCCC2	none
CCc1ccc(NS(=O)(=O)c2ccc(-c3cc(C)no3)cc2)cc1	none
CCc1cccc(NC(=O)CCc2c(C)nc3c(-c4ccccc4)c(C)nn3c2C)c1	none
O=c1oc2c(CN3CCOCC3)c(O)ccc2c2c1CCCC2	Cruzain Triton 28.2µM, Cruzain noTriton inconclusive
CCOc1ccc(NCc2nc3ccccc3n2CCOc2ccc(C)cc2)cc1	none
O=C(Cc1ccccc1)NC(=S)Nc1cc(C(F)(F)F)ccc1Cl	none
Cc1ccccc1OCCn1c(CCNC(=O)C(C)C)nc2ccccc21	none
Cc1cc(=O)oc2cc(O[C@@H]3O[C@H](C(=O)O)[C@@H](O)[C@H](O)[C@H]3O)ccc12	none
O=C(Nc1nccs1)c1cn(-c2ccccc2)nc1-c1ccccc1	none
Cc1ccc(Cn2c(CNC(=O)Cc3cccc([N+](=O)[O-])c3)nc3cccnc32)cc1	none
Cc1ccc(-n2ncc3c(NCc4ccccc4)ncnc32)cc1	none
CC1CCN(S(=O)(=O)c2cc(C(=O)N3CCN(c4ncccn4)CC3)ccc2Br)CC1	Cruzain noTriton inconclusive
CCc1cccc(NC(=O)c2cc3c(=O)[nH]c4ccccc4c3n2C)c1	none
COc1ccc(-c2csc(N3C(=O)C4C5c6ccccc6C(c6ccccc65)[C@@H]4C3=O)n2)cc1 (stereo not given in full)	Cruzain noTriton 10µM
C=CCOc1c(Br)cc(CNn2nnnc2N)cc1OCC	none
O=C(c1cccc([N+](=O)[O-])c1)N1c2nc(-c3ccco3)nn2C2(CCCCC2)[C@@H]2CCCC[C@@H]21	none
